The record followed here is PubChem BioAssay (NCATS).

Values joined by “and” are separate entries in the source; they are usually repeats but may differ in a detail not shown here. Identical values can stand only once. A number with no mark means an inactive call. Results filed as inconclusive are left out. Active and inactive are the calls of the source. Unless noted, calls follow the shape of the dose curve; as a rule, active = well fitted curve in the direction sought with a large enough effect; inconclusive = small, poorly fitted or top-dose-only effect, or another doubt; inactive = no such curve, though single readings can be large; an effect the other way counts as inactive or inconclusive.

For one test, the system named is C33A. Nature of the test: Primary qHTS to identify gynecologic anti-cancer compounds using libraries of approved drugs and bioactive compounds (AID 1345084). Also: nearly all actives have a fitted effect of over 55% in size. Also: potency is read from the fitted curve at half-maximal effect. Particulars: Gynecologic cancer cell panel viability, ATPlite luminescence, 48 h; series mostly up to 57.5 µM. The essentials: (§1)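 Cytotoxicity screen measuring ATP content by luciferase luminescence. Each compound is applied at five concentrations for 48 h at 37 C with 5% CO2.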

For the next test, the system named is CAOV3. The description is as above. Particulars: Gynecologic cancer cell panel viability, ATPlite luminescence, 48 h; series mostly up to 57.5 µM. The procedure, abridged: as §1
For orientation: ATP-based viability assays read luminescence as a measure of living cells.

A further test has as its system CASKI. The test is described as above. Particulars: Gynecologic cancer cell panel viability, ATPlite luminescence, 48 h; series mostly up to 57.5 µM. The essentials:
as §1

A further test concerns Es-2. The test is described as above. Conditions: Gynecologic cancer cell panel viability, ATPlite luminescence, 48 h; series mostly up to 57.5 µM. The essentials:
as §1

The next test deals with HeLa. The description is as above. Particulars: Gynecologic cancer cell panel viability, ATPlite luminescence, 48 h; series mostly up to 57.5 µM. The essentials: as §1
Another test relates to Hek293T. The description is as above. Particulars: Gynecologic cancer cell panel viability, ATPlite luminescence, 48 h, control line for the selectivity index; series mostly up to 57.5 µM. The essentials: as §1
The subject of a further test is JEG-3. The test is described as above. Conditions: Gynecologic cancer cell panel viability, ATPlite luminescence, 48 h; series mostly up to 57.5 µM. The procedure, abridged:
as §1

The next test concerns OV90. The test is described as above. Conditions: Gynecologic cancer cell panel viability, ATPlite luminescence, 48 h; series mostly up to 57.5 µM. The procedure, abridged:
as §1

The next test relates to PA-1. Described as above. Particulars: Gynecologic cancer cell panel viability, ATPlite luminescence, 48 h; series mostly up to 57.5 µM. The procedure, abridged: as §1
The subject of another test is SKOV3. The description is as above. Conditions: Gynecologic cancer cell panel viability, ATPlite luminescence, 48 h; series mostly up to 57.5 µM. The procedure, abridged:
as §1

Another test has as its system Tov-21-G. The description is as above. Particulars: Gynecologic cancer cell panel viability, ATPlite luminescence, 48 h; series mostly up to 57.5 µM. The procedure, abridged: as §1
A further test deals with Tov112D. Described as above. Conditions: Gynecologic cancer cell panel viability, ATPlite luminescence, 48 h; series mostly up to 57.5 µM. The essentials:
as §1

Test [1] in a line: qHTS assay to identify inhibitors of the type 1 interferon - major histocompatibility complex class I in skeletal muscle: Counter screen cell viability and HiBit confirmation (AID 1347412). Also: potency is read from the fitted curve at half-maximal effect; nearly all actives have a fitted effect of over 60% in size. Particulars: iHSKM muscle cells + IFN-b, HiBiT or CellTiter-Glo, 24 h. The essentials: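 CRISPR HLA-B*08:01-HiBit immortalized human myoblasts (C25cl48) stimulated with 4 ng/ml IFN-beta and compounds (12-point 1:3, top 46 uM final) for 24 h at 37 C. Duplicate plates read by HiBit lytic luminescence or CellTiter Glo ATP.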
In general terms: qHTS replaces the single test concentration by a dilution series.

Test [2] in a line: Drug repurposing screens with cells derived from glioblastoma tumor samples (AID 1345199). Also: nearly all actives have a fitted effect of over 40% in size. Also: potency is read from the fitted curve at half-maximal effect. As to activity, negative = cell killing: % is scaled to controls: 0 for no effect and ±100 for the full control effect. Conditions: GBM patient neurospheres viability, ATP luminescence, 48 h. The essentials: (§2)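 Four patient lines of CD133+ GBM neurospheres were screened at several concentrations; hits were retested in those lines plus three slower-growing GBM lines, using 48-hour treatment and ATP-based viability.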

For the next test, the system named is astro. The description is as above. Conditions: viability, ATP luminescence, 48 h; series mostly up to 45.9 µM. The procedure, abridged: as §2
The target of test [3] is Nuclear receptor subfamily 1 group I member 2 (Rattus norvegicus) (UniProt Q9R1A7). Nature of the test: qHTS assay for small molecule activators of the rat pregnane X receptor (rPXR) signaling pathway (AID 651751; call rule not given here; also: 0% is about no effect). Particulars: rPXR reporter cells, luciferase (One-Glo), 24 h.
Nuclear receptor subfamily 1 group I member 2 (Rattus norvegicus), sequence (Q9R1A7 whole entry, looked up): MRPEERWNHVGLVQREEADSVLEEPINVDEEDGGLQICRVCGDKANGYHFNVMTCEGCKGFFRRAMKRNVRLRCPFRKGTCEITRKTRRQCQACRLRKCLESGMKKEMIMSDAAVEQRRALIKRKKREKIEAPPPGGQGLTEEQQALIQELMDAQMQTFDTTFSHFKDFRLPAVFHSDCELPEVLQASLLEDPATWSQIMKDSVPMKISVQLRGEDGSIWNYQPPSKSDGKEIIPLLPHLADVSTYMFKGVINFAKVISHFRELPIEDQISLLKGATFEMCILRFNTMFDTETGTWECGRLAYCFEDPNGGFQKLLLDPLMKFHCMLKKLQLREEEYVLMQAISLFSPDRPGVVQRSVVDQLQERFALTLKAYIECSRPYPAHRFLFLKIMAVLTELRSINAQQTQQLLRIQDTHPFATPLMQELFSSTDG
The nature of test [4]: qHTS assay for small molecule activators of the human pregnane X receptor (PXR) signaling pathway (AID 720659; call rule not given here; also: 0% is about no effect).
The mark [5] stands for this setting: at 45.9 µM (top of the series), tumour line B.
Where [6] appears, read: at 45.9 µM (top of the series), tumour line D.
Where [7] appears, read: at 46 µM (top of the series), tumour line A.
[8] abbreviates: at 108 µM (top of the series), tumour line B.
Setting [9] is: at 108 µM (top of the series), tumour line D.

For `Cc1ccc([N+](=O)[O-])[c]2c1[O][Hg]2`, the Potency in the test on C33A is 4.47 µM (active); in the test with CAOV3 it was 6.31 µM (active); in the test on CASKI it was 7.94 µM (active); in the test with Es-2 it was 5.62 µM (active); in the test on HeLa it was 20 µM (active); in the test with Hek293T it was 5.62 µM (active). The Potency in the test with JEG-3 was 3.55 µM (active); in the test with OV90, 12.6 µM (active); with PA-1, 2.82 µM (active); in the test on SKOV3, 3.98 µM (active); in the test with Tov-21-G, 2 µM (active); in the test on Tov112D it was 5.62 µM (active). Moreover, the values for the Potency in [1] (HiBiT) and in [1] (Viability) were 6.25 µM (active) and 14 µM (active), respectively.
With `C[N+]1(CCC(C(N)=O)(c2ccccc2)c2ccccc2)CCCCC1`, the Potency entry with C33A, with CAOV3, with CASKI, in the test on Es-2, with HeLa and with Hek293T was “inactive” in each case. The Potency entry in the test on JEG-3, in the test on OV90, in the test on PA-1, in the test with SKOV3, in the test with Tov-21-G and in the test with Tov112D was “inactive” each time. Besides, the Potency result in the test with astro was “inactive”. The activity, negative = cell killing was -5.31% in test [2] (setting [5]) and -19.9% in test [2] (setting [6]).
Regarding `C=CCN1CC[C@]23CCCC[C@H]2[C@H]1Cc1ccc(O)cc13`, the Potency result in the test on C33A, in the test with CAOV3, with CASKI, in the test on Es-2, in the test on HeLa and in the test with Hek293T was “inactive” throughout. Besides, the Potency entry in the test on JEG-3, in the test on PA-1, in the test on SKOV3, with Tov-21-G and in the test with Tov112D was “inactive” in each case. The activity, negative = cell killing in [2] (setting [7]) is 29%. For the same molecule, in test [2] (tumour line B), the Potency was 35.5 µM (active).
As for `C[C@H](CN1CCOCC1)C(C(=O)N1CCCC1)(c1ccccc1)c1ccccc1`, the Potency entry in the test with C33A, in the test on CAOV3, with CASKI, with Es-2, in the test with HeLa and with Hek293T was “inactive” throughout. Moreover, the Potency entry in the test with JEG-3, in the test with PA-1, in the test on SKOV3, with Tov-21-G, in the test with Tov112D and in the test on astro was “inactive” throughout. Besides, the activity, negative = cell killing in [2] (setting [8]) was -15.2%; in test [2] (setting [9]), -29.8%. For the same molecule, the Potency in [2] (tumour line A) was 35.5 µM (active).
For `CCCOC(=O)Cc1ccc(OCC(=O)N(CC)CC)c(OC)c1`, the Potency entry with C33A, with CAOV3, in the test with CASKI, in the test with Es-2, in the test with HeLa and in the test on Hek293T was “inactive” in each case. Also, the Potency entry with JEG-3, with OV90, in the test with PA-1, in the test with Tov-21-G and with Tov112D was “inactive” in each case. The activity, negative = cell killing was -0.689% in test [2] (setting [5]), -1.94% in test [2] (setting [6]) and -27.4% in test [2] (setting [7]).
As for `CCc1cc(OC)c(C[C@H](C)N)cc1OC`, the Potency result in the test with C33A, in the test with CAOV3, in the test with CASKI, with Es-2, with HeLa and in the test with Hek293T was “inactive” throughout. Moreover, the Potency result with JEG-3, with PA-1, with SKOV3, with Tov-21-G and in the test with Tov112D was “inactive” each time. The activity, negative = cell killing in test [2] (setting [8]) was -24.5%; in test [2] (setting [9]) it was -14.6%. In addition, in test [2] (tumour line A), the Potency was 31.6 µM (active).
In the case of `O=c1n(Cl)c(=O)n(Cl)c(=O)n1Cl`, the Potency result in the test with C33A, in the test on CAOV3, in the test with CASKI, in the test with Es-2, with HeLa and in the test with Hek293T was “inactive” throughout. The Potency entry in the test on JEG-3, with OV90, in the test with PA-1, in the test on SKOV3, with Tov-21-G and in the test with Tov112D was “inactive” throughout. The activity, negative = cell killing in test [2] (setting [5]) was -0.787%; in [2] (setting [6]), 7.38%. Further, the max response in [3] is -5.15%. For the same molecule, the call in test [4] was inactive.
Take `O=C(O)c1nn(Cc2ccc(Cl)cc2Cl)c2ccccc12`: the Potency entry in the test on C33A, in the test with CAOV3, in the test on CASKI, in the test with Es-2, in the test on HeLa and in the test with Hek293T was “inactive” throughout. Further, the Potency entry in the test on JEG-3, in the test with PA-1, in the test with SKOV3, with Tov-21-G and with Tov112D was “inactive” each time. Further, the activity, negative = cell killing was -14.7% in [2] (setting [5]) and -31.3% in test [2] (setting [7]).
Turning to `CCOP(=S)(OCC)O/N=C(\C#N)c1ccccc1`, the Potency result in the test on C33A, with CAOV3, in the test with CASKI, with Es-2, in the test on HeLa and in the test with Hek293T was “inactive” in each case. In addition, the Potency result in the test with JEG-3, in the test on OV90, in the test with PA-1, with SKOV3, in the test with Tov-21-G and with Tov112D was “inactive” in each case. The activity, negative = cell killing in test [2] (setting [5]) is 9.02%; in test [2] (setting [6]) it was -6.28%. The max response in test [3] is -0.568%.
For `Cc1nnc2n1-c1sc(CCC(=O)N3CCOCC3)cc1C(c1ccccc1Cl)=NC2`, the Potency entry with C33A, in the test with CAOV3, in the test with CASKI, in the test with Es-2, in the test with HeLa and in the test with Hek293T was “inactive” throughout. Also, the Potency result in the test on JEG-3, in the test on OV90, with PA-1, in the test on SKOV3, in the test on Tov-21-G and in the test on Tov112D was “inactive” each time. The Potency result in the test on astro is “inactive”. Moreover, the activity, negative = cell killing in test [2] (setting [5]) is -14.3% and -9.87%; in test [2] (setting [6]), -19.2% and -29.4%; in test [2] (setting [7]), -18.9%.
As for `c1cc2c(c(N3CCNCC3)c1)OCCO2`, the Potency entry in the test on C33A, in the test with CAOV3, in the test with CASKI, with Es-2, in the test on HeLa and with Hek293T was “inactive” in each case. Besides, the Potency entry with JEG-3, in the test with OV90, in the test with PA-1, in the test with SKOV3, in the test with Tov-21-G and in the test with Tov112D was “inactive” in each case. In the test on astro, the Potency result was “inactive”. Besides, the activity, negative = cell killing was -7.8% in [2] (setting [5]) and -0.968% in test [2] (setting [6]).
With `ClC1=C(Cl)C2(Cl)C(CBr)CC1(Cl)C2(Cl)Cl` (stereo not given), the Potency result in the test with C33A, in the test with CAOV3, in the test on CASKI, in the test on Es-2, with HeLa and with Hek293T was “inactive” each time. The Potency result in the test on JEG-3, in the test on OV90, with PA-1, in the test with SKOV3, in the test on Tov-21-G and in the test with Tov112D was “inactive” in each case. In the test on astro, the Potency result is “inactive”.
As to `COCC(=O)N(c1c(C)cccc1C)C(C)C(=O)OC` (stereo not given), the Potency result in the test with C33A, in the test on CAOV3, in the test on CASKI, in the test with Es-2, with HeLa and with Hek293T was “inactive” in each case. The Potency result in the test with JEG-3, in the test with OV90, in the test on PA-1, in the test with SKOV3, in the test with Tov-21-G and with Tov112D was “inactive” in each case. Further, the figures for the activity, negative = cell killing in test [2] (setting [5]) and in test [2] (setting [6]) were -6.18% and -6.37%, respectively. For the same molecule, in [3], the max response was 3.13%.
Take `c1ccc2nc(N3CCNCC3)ccc2c1`: the Potency result in the test with C33A, in the test on CAOV3, in the test on CASKI, in the test on Es-2, in the test with HeLa and with Hek293T was “inactive” each time. In addition, the Potency entry with JEG-3, in the test on PA-1, in the test with SKOV3, in the test on Tov-21-G and in the test with Tov112D was “inactive” throughout.
With `CC1COC2(c3ccccc3Cl)c3cc(Cl)ccc3NC(=O)CN12` (stereo not given), the Potency entry with C33A, with CAOV3, in the test with CASKI, in the test with Es-2, in the test on HeLa and with Hek293T was “inactive” in each case. In addition, the Potency entry with JEG-3, in the test on PA-1, in the test with SKOV3, in the test with Tov-21-G and with Tov112D was “inactive” throughout.
